Activity calls are given as the source filed them. Rule for the calls: active = hit-call score of the fitted dose curve at least 0.9, where 1 is the maximum; inactive = score below 0.9.
Key:
[1] = ATG_CRE_CIS: Attagene CIS-FACTORIAL HepG2 Assay for human cAMP Responsive Element (CRE) binding protein 3 (AID 2282926); settings: HepG2 CRE cis-reporter, Attagene multiplexed mRNA; actives raise or lower the signal
Summary of the method: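 Transfected HepG2 were treated for 24 hours, then RNA was extracted and reporter cDNA amplified with sequence-specific primers. Labelled fragments were separated by capillary electrophoresis, and the CRE signal was fitted bidirectionally with DMSO as baseline.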

[2] = ATG_DR4_LXR_CIS: Attagene CIS-FACTORIAL HepG2 Assay for human Liver X Receptor (LXR), DR4 submotif (AID 2282929); settings: HepG2 Attagene DR4 cis-reporter, mRNA transcription; actives raise or lower the signal
Summary of the method: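 DR4 cis-reporter in HepG2, 24 h exposure. Detection: RT-PCR, 6-FAM labelling, CE fragment analysis. Endpoint fitted bidirectionally, DMSO = baseline.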

[3] = ATG_AP_1_CIS: Attagene CIS-FACTORIAL HepG2 Assay for human Activator Protein 1 (AP-1) (AID 2282931); settings: HepG2 Attagene cis-factorial AP-1 reporter mRNA; actives raise or lower the signal
Summary of the method: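 Cis-regulated reporter units transiently expressed in HepG2 report endogenous transcription-factor activity. Signal: reporter mRNA at 24 h, via RT-PCR and fluorescent capillary electrophoresis. Endpoint derived by bidirectional fitting, DMSO as negative control.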

[4] = ATG_AP_2_CIS: Attagene CIS-FACTORIAL HepG2 Assay for human Activator Protein 2 (AP-2) (AID 2282932); settings: HepG2 AP-2 cis-reporter, Attagene transcription factor profiling; actives raise or lower the signal
Summary of the method: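 Multiplexed mRNA reporter assay in HepG2: cis-regulated units report endogenous factor activity after 24 h treatment. Fluorescence from capillary electrophoresis of RT-PCR products gives the signal, with DMSO as baseline.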

[5] = biological target: Transcription factor E2F1 (Homo sapiens) (UniProt Q01094); assay: ATG_E2F_CIS: Attagene CIS-FACTORIAL HepG2 Assay for human E2F Transcription Factor 1 (AID 2282935); settings: HepG2 Attagene cis-reporter, E2F reporter RNA transcripts; actives raise or lower the signal
Summary of the method: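 Measures reporter transcript levels via RT-PCR with capillary electrophoresis detection in HepG2 cells harboring cis-regulated reporter units; 24 h post-dose; bidirectional curve fitting with DMSO as baseline.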

[6] = ATG_M_61_CIS: Attagene CIS-FACTORIAL HepG2 Assay for M61 Transcription Factor (Internal Marker) (AID 2282937); settings: HepG2 Attagene CIS-FACTORIAL M61 internal marker reporter; actives raise or lower the signal
Summary of the method: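 Background-control endpoint: HepG2 cells with cis-regulated reporter constructs, 24 h exposure, reporter mRNA detected via fluorescent primer extension and capillary electrophoresis; values from bidirectional fitting with DMSO baseline.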

[7] = ATG_EGR_CIS: Attagene CIS-FACTORIAL HepG2 Assay for human Early Growth Response 1 (EGR1) (AID 2282938); settings: HepG2 Attagene CIS-FACTORIAL EGR reporter mRNA; actives raise or lower the signal
Summary of the method: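 Endpoint derived by bidirectional fitting versus DMSO vehicle. Method: cis-promoter reporter units transfected into HepG2, 24 h dosing, RNA isolation, RT-PCR with 6-FAM primer extension and HpaI digestion, then capillary electrophoresis fluorescence detection.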

[8] = ATG_M_19_CIS: Attagene CIS-FACTORIAL HepG2 Assay for M19 Transcription Factor (Internal Marker) (AID 2282939); settings: HepG2 Attagene CIS-FACTORIAL M19 internal marker reporter; actives raise or lower the signal
Summary of the method: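 HepG2 cells transiently transfected with cis-regulated multiplexed reporter units, dosed 24 h. Reporter mRNA quantified by RT-PCR and capillary electrophoresis; internal background marker fitted bidirectionally versus DMSO.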

[9] = ATG_Ets_CIS: Attagene CIS-FACTORIAL HepG2 Assay for human Erythroblast Transformation Specific (ETS) (AID 2282941); settings: HepG2 ETS cis-reporter transcription, actives raise or lower the signal
Summary of the method: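 HepG2 cells transfected with multiple cis-regulated reporter units measuring endogenous ETS-driven transcription, 24 h after dosing. Reporter mRNA quantified by RT-PCR with capillary electrophoresis; bidirectional fit relative to DMSO.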

[10] = biological target: Hepatocyte nuclear factor 3-beta (Homo sapiens) (UniProt Q9Y261); assay: ATG_FoxA2_CIS: Attagene CIS-FACTORIAL HepG2 Assay for human Forkhead box A2 (FOXA2) (AID 2282942); settings: HepG2 cis-reporter transcription factor activity, 24 h; actives raise or lower the signal
Summary of the method: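 Measured: reporter mRNA induction or loss in HepG2 transiently carrying multiple cis-regulated reporter units, 24 h after dosing. Quantified by RT-PCR plus capillary electrophoresis, normalised to DMSO.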

[11] = ATG_GATA_CIS: Attagene CIS-FACTORIAL HepG2 Assay for human GATA Binding Protein (AID 2282944); settings: HepG2 GATA cis-element reporter, Attagene multiplex mRNA; actives raise or lower the signal
Summary of the method: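 HepG2 cells transiently transfected with multiplexed cis-element reporter units measure endogenous GATA activity; after 24 h compound exposure, reporter mRNA quantified by RT-PCR and capillary electrophoresis. Changes fitted in both directions vs DMSO.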

[12] = ATG_GLI_CIS: Attagene CIS-FACTORIAL HepG2 Assay for human Zinc Finger Protein GLI1 (AID 2282945); settings: HepG2, Attagene cis-factorial reporter mRNA, GLI element; actives raise or lower the signal
Summary of the method: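 Transiently transfected HepG2 cells report endogenous transcription factor activity via cis-element-driven reporter units. After 24 h compound exposure, reporter mRNA was measured by RT-PCR with capillary electrophoresis; bidirectional fitting against DMSO baseline.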

[13] = ATG_ISRE_CIS: Attagene CIS-FACTORIAL HepG2 Assay for human Interferon Regulatory Factor 1 (IRF1) binding to an Interferon-Stimulated Response Element (ISRE) (AID 2282948); settings: HepG2 ISRE cis-reporter (Attagene), mRNA transcription readout; actives raise or lower the signal
Summary of the method: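 Transiently transfected HepG2 cells carrying cis-element reporter units, dosed 24 hours. Reporter mRNA quantified by RT-PCR, fluorescent primer extension, HpaI digestion and capillary electrophoresis. Bidirectional fitting relative to DMSO.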

[14] = ATG_M_32_CIS: Attagene CIS-FACTORIAL HepG2 Assay for M32 Transcription Factor (Internal Marker) (AID 2282949); settings: HepG2 Attagene cis-factorial M32 reporter, mRNA; actives raise or lower the signal;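 note: background control marker of the multiplexed CIS panel rather than a real target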
Summary of the method: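 Internal background marker read-out: RT-PCR/capillary electrophoresis fluorescence of reporter transcripts from transiently transfected HepG2 cells after 24 h chemical exposure. Activity fitted bidirectionally relative to DMSO negative control.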

[15] = ATG_M_06_CIS: Attagene CIS-FACTORIAL HepG2 Assay for M06 Transcription Factor (Internal Marker) (AID 2282950); settings: HepG2 Attagene CIS-FACTORIAL M06 internal marker reporter; actives raise or lower the signal
Summary of the method: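 Internal background marker within multiplexed cis-reporter HepG2 system. Cells transiently transfected, dosed 24 h; reporter mRNA measured by RT-PCR, HpaI digestion and capillary electrophoresis. Bidirectional fit relative to DMSO.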

[16] = ATG_MRE_CIS: Attagene CIS-FACTORIAL HepG2 Assay for human Metal Responsive Element (MRE) (AID 2282954); settings: HepG2 MRE cis-reporter transcription, Attagene multiplex; actives raise or lower the signal
Summary of the method: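 Fluorescent reporter fragments separated by capillary electrophoresis give mRNA induction for the MRE unit after 24 h treatment of transfected HepG2 cells. Endogenous transcription-factor activity is read; DMSO serves as negative control and baseline.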

[17] = biological target: Paired box protein Pax-6 (Homo sapiens) (UniProt P26367); assay: ATG_Pax6_CIS: Attagene CIS-FACTORIAL HepG2 Assay for human Paired Box 6 (PAX6) (AID 2282956); settings: HepG2 CIS-FACTORIAL PAX6 reporter transcription, RNA readout; actives raise or lower the signal
Summary of the method: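 HepG2 cells transiently transfected with cis-promoter-driven multiplexed reporter units sensing endogenous transcription factor activity; 24 h chemical exposure. Reporter mRNA quantified by RT-PCR, 6-FAM labelling, HpaI digestion and capillary electrophoresis; bidirectional fit versus DMSO baseline.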

[18] = ATG_PXRE_CIS: Attagene CIS-FACTORIAL HepG2 Assay for human Pregnane X Receptor Element (PXRE) (AID 2282957); settings: HepG2 Attagene CIS-FACTORIAL PXRE reporter, mRNA; actives raise or lower the signal
Summary of the method: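 Multiplexed cis-reporter assay in transiently transfected human HepG2 cells; 24 h chemical exposure. Reporter transcripts quantified by RT-PCR with fluorescent labeling and capillary electrophoresis.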

[19] = biological target: Transcription factor Sp1 (Homo sapiens) (UniProt P08047); assay: ATG_Sp1_CIS: Attagene CIS-FACTORIAL HepG2 Assay for human Specificity Protein 1 (Sp1) (AID 2282961); settings: HepG2 Sp1 cis-reporter transcription, actives raise or lower the signal
Summary of the method: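 Endpoint reflects endogenous Sp1 transcriptional activity, not an exogenous fusion protein: HepG2 cells with transfected cis-regulated reporters, 24 h dosing, RT-PCR/capillary electrophoresis mRNA read-out, DMSO-normalised bidirectional fit.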

[20] = biological target: Signal transducer and activator of transcription 3 (Homo sapiens) (UniProt P40763); assay: ATG_STAT3_CIS: Attagene CIS-FACTORIAL HepG2 Assay for human Signal Transducer and Activator of Transcription 3 (STAT3) (AID 2282963); settings: HepG2, Attagene cis-factorial STAT3 reporter transcription; actives raise or lower the signal
Summary of the method: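 Values derive from bidirectional fits relative to DMSO of reporter mRNA levels, measured by RT-PCR with capillary electrophoresis, in HepG2 cells carrying transiently transfected cis-regulated reporter units and exposed 24 h.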

Measured: AC50

Sequence of Transcription factor E2F1 (Homo sapiens) (Q01094 whole entry, looked up): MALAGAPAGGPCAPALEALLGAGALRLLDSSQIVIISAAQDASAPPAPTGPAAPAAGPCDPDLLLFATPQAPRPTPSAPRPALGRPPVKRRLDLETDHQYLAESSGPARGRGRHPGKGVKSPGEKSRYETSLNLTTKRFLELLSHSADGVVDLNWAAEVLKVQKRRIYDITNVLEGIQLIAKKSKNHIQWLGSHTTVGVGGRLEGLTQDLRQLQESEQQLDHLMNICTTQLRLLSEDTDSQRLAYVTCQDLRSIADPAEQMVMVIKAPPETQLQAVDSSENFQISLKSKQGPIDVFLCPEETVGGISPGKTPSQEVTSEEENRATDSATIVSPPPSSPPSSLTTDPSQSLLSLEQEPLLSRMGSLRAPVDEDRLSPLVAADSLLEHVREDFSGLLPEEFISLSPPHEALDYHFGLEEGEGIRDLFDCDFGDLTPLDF
Sequence of Transcription factor Sp1 (Homo sapiens) (P08047 whole entry, looked up, the tested form may be a part): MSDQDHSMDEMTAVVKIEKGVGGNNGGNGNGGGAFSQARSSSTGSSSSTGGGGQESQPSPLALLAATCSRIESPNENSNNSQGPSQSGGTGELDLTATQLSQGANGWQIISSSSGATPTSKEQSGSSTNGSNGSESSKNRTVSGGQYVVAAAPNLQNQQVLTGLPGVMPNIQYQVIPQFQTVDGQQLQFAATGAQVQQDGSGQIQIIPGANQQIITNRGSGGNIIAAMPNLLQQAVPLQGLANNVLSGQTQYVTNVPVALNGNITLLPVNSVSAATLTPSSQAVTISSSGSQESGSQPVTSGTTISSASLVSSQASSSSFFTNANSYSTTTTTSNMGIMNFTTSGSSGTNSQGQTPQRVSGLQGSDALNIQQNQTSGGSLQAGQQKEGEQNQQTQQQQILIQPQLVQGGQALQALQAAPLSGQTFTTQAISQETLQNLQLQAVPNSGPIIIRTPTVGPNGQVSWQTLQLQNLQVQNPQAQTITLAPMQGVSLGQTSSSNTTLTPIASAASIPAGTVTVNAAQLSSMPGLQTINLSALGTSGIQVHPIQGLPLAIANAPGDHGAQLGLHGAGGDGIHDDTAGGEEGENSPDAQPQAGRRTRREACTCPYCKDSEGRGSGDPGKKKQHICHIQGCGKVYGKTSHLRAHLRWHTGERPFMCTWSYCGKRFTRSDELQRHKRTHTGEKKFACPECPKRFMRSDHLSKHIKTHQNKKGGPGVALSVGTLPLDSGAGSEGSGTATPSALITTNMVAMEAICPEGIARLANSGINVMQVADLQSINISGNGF
Sequence of Hepatocyte nuclear factor 3-beta (Homo sapiens) (Q9Y261 whole entry, looked up): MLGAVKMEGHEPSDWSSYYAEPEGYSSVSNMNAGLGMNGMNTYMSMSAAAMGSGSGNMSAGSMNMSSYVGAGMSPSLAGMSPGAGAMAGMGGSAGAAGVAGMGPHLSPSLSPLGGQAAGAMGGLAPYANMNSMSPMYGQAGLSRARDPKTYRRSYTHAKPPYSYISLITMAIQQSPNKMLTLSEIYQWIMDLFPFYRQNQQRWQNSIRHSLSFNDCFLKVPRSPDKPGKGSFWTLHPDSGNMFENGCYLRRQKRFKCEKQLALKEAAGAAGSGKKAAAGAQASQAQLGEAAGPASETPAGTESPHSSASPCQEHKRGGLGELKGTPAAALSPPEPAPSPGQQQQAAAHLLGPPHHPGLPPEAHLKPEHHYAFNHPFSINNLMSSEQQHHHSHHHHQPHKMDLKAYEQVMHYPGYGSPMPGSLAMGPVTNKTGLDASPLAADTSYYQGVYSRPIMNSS
Sequence of Paired box protein Pax-6 (Homo sapiens) (P26367 whole entry, looked up): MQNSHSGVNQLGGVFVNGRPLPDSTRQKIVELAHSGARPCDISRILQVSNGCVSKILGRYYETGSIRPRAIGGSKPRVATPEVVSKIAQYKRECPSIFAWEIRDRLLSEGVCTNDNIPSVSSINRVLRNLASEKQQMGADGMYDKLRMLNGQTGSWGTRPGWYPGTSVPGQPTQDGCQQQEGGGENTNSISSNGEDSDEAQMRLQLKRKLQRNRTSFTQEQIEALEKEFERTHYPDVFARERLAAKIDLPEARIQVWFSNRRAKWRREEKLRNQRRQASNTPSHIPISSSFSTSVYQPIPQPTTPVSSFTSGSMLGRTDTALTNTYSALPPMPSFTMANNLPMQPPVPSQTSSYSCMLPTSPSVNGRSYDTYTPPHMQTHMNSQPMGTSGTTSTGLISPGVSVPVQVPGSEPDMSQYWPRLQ
Sequence of Signal transducer and activator of transcription 3 (Homo sapiens) (P40763 whole entry, looked up): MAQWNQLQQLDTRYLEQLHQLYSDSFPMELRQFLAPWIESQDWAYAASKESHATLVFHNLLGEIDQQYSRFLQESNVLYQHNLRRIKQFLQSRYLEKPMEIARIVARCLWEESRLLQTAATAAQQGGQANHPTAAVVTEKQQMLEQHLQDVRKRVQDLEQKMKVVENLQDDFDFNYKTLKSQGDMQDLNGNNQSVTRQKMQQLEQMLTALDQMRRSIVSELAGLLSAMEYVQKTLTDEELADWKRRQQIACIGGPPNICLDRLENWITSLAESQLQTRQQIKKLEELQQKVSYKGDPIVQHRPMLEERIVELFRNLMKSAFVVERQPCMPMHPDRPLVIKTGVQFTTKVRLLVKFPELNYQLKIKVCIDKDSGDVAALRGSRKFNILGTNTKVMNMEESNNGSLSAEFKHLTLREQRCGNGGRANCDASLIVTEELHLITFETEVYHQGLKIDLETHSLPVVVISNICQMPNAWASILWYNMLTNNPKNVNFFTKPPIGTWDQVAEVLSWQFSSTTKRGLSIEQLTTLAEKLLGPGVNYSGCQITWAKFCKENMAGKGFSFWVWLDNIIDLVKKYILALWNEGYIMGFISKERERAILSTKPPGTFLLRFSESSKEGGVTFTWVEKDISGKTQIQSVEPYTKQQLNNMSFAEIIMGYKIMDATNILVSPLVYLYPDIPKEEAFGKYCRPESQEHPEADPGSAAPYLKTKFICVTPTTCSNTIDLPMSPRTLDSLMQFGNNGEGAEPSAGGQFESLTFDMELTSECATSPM

CCc1cccc(C)c1N(C(=O)CCl)[C@@H](C)COC
active: [7] 57.9 µM | [16] 31.3 µM | [18] 0.474 µM
inactive: all other assays above

c1ccc(P(c2ccccc2)c2ccccc2)cc1
active: [2] 31.5 µM | [18] 4.59 µM
inactive: all other assays above

Cc1ncc(C[n+]2csc(CCO)c2C)c(N)n1
inactive: all assays above

CC1OC(C)OC(C)O1 (stereo not given)
inactive: all assays above

Nc1ccc(-c2ccc(N)c(N)c2)cc1N
inactive: all assays above

CC(C)(C)C(O)C(Oc1ccc(-c2ccccc2)cc1)n1cncn1 (stereo not given)
active: [2] 57.3 µM | [3] 44.2 µM | [13] 51.8 µM | [16] 42 µM | [18] 1.29 µM
inactive: all other assays above

O=C(O)CCCc1ccc(N(CCCl)CCCl)cc1
active: [2] 112 µM
inactive: all other assays above

SCc1ccco1
active: [3] 52 µM | [18] 27.7 µM
inactive: all other assays above

Oc1ccc(Cl)cc1
active: [18] 27.9 µM
inactive: all other assays above

Oc1ccc(C2(c3ccc(O)cc3)c3ccccc3-c3ccccc32)cc1
active: [1] 8.42 µM | [2] 10.6 µM | [5] 19.8 µM | [7] 14 µM | [11] 14.6 µM | [12] 19.1 µM | [13] 14.8 µM | [16] 13.1 µM | [17] 14.9 µM | [18] 2.78 µM
inactive: all other assays above

CCCCCCCCCCCCCCCC[N+](C)(C)C
active: [1] 48.9 µM | [3] 100 µM | [5] 24.2 µM | [9] 100 µM | [11] 26.6 µM | [13] 27.4 µM | [14] 25.5 µM | [16] 25.5 µM | [18] 20.3 µM
inactive: all other assays above

CCC(C)c1cc([N+](=O)[O-])cc([N+](=O)[O-])c1OC(=O)C=C(C)C (stereo not given)
inactive: [1] | [2] | [4] | [6] | [8] | [10] | [11] | [14] | [15]
active: [3] 25.1 µM | [5] 151 µM | [7] 27.7 µM | [9] 100 µM | [12] 24.8 µM | [13] 141 µM | [16] 27.5 µM | [17] 37.1 µM | [18] 0.787 µM | [19] 26.2 µM | [20] 80.1 µM

O=[N+]([O-])c1cc(C(F)(F)F)c(Cl)c([N+](=O)[O-])c1Cl
active: [2] 5.08 µM | [7] 4.82 µM | [13] 5.65 µM | [16] 5.11 µM | [17] 2.77 µM | [19] 6.68 µM
inactive: all other assays above

From PubChem BioAssay (EPA / NIEHS)
